Seven molecules from PubChem BioAssay (Tox21) can be followed below.

Unmarked numbers belong to inactive results. Results filed as inconclusive are left out. Calls of active or inactive are those of the source. Unless noted, calls come from the whole dose curve; as a rule, active = well fitted curve in the direction sought with a large enough effect in the repeat runs; inconclusive = weak or mixed curves; inactive = no such curve, though single readings can be large; an effect the other way counts as inactive or inconclusive.

Assay [1] can be described thus: qHTS assay to identify small molecule antagonists of the estrogen receptor alpha (ER-alpha) signaling pathway using the BG1 cell line in the presence of 0.1 nM 17-beta-estradiol - cell viability counter screen (AID 1259241). Note: nearly all actives have a fitted effect of over 40% in size. Summed up: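 Viability in VM7Luc4E2 cells after 22 hr compound exposure under 0.1 nM 17beta-estradiol stimulation, by CellTiter-Fluor.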
(In general: qHTS replaces the single test concentration by a dilution series.)

A short description of assay [2]: qHTS assay to identify small molecule antagonists of the androgen receptor (AR) signaling pathway using the MDA cell line in the presence of 0.5 nM R1881 - cell viability counter screen (AID 1259242). Note: nearly all actives have a fitted effect of over 45% in size. The gist of the method: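 qHTS format. MDA-kb2 (MMTV-luc, AR/GR responsive) + cpd + 0.5 nM R1881 final, 16 hr 37C/0% CO2 → CellTiter-Fluor 30 min → fluorescence intensity.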

Assay [3] is described as follows: qHTS assay to identify small molecule phospholipidosis (PLD) inducers (AID 1259344; active = well fitted curve in the direction sought with a large enough effect; an effect the other way counts as inactive or inconclusive). Summed up: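 Accumulated phospholipid, stained red by LipidTOX during 24 h compound treatment of HepG2 cells at 37 C, is quantified from images as pit number and intensity, normalised per cell using Hoechst-stained nuclei.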
Assay [4] is described as follows: qHTS assay to identify small molecule HDAC inhibitors (AID 1259364).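 Note: wild-type HCT-116 cells with endogenous class I/II HDAC activity; top concentration of the series differs between compounds; nearly all actives have a fitted effect of over 45% in size.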 Summed up:
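Quantitative high-throughput format: overnight-seeded HCT-116 cells got compounds for 2 hr at 37C; HDAC-Glo I/II reagent added, 30 min RT, luminescence measured.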

The nature of assay [5]: qHTS assay to identify small molecule HDAC inhibitors - cell viability counter screen (AID 1259365). Note: series mostly up to about 92 µM; nearly all actives have a fitted effect of over 50% in size. Summed up:
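Cytotoxicity was gauged in wild-type HCT-116 cells after a brief 2hr treatment with DMSO-dissolved compounds at 37C and 5% CO2, using CellTiter-Glo luminescence developed for 30min at room temperature.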

Assay [6] in a line: qHTS assay to identify small molecule agonists of the sonic hedgehog signaling (Shh) pathway - cell viability counter screen (AID 1259366). Note: nearly all actives have a fitted effect of over 50% in size. The gist of the method:
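Stable Gli1-Luc NIH/3T3 clone, 2,000 cells/well. Compound exposure 24hr at 37C. Read-out: CellTiter-Fluor fluorescence.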

Assay [7] is described as follows: qHTS assay to identify small molecule antagonists of the sonic hedgehog signaling (Shh) pathway - cell viability counter screen (AID 1259367). Note: nearly all actives have a fitted effect of over 55% in size. The gist of the method:
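CellTiter-Fluor signal in conditioned medium-stimulated 3T3 Gli1-Luc cells, 23 hr compound exposure, 37C.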

Assay [8] is described as follows: qHTS assay to identify small molecule agonists of the sonic hedgehog signaling (Shh) pathway (AID 1259368; calls by dose curve;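 note: NIH/3T3-derived 3T3Gli1-Luc cells carrying a stable Gli1-driven firefly luciferase reporter; series mostly up to about 92 µM; nearly all actives have a fitted effect of over 15% in size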). The gist of the method: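 Quantitative high-throughput format using a Gli1-driven firefly luciferase reporter line derived from NIH/3T3 cells. After a 24 hr compound treatment at 37 C and 5% CO2, luminescence reported Gli1 response element activity.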
Assay [9] can be described thus: qHTS assay to identify small molecule antagonists of the sonic hedgehog signaling (Shh) pathway (AID 1259369; calls by dose curve; note: nearly all actives have a fitted effect of over 45% in size; note: potency is the fitted concentration of half-maximal effect). Summed up: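 Stable Gli1-Luc reporter NIH/3T3 clone; quantitative HTS in stimulated mode with conditioned medium. Luminescence measured after 24hr compound treatment at 37 C.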
A short description of assay [10]: qHTS assay to identify small molecule agonists of the androgen receptor (AR) signaling pathway in the presence of an antagonist - cell viability counter screen (AID 1259379).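 Note: MDA-kb2 human breast cancer cells carrying an MMTV luciferase reporter; series mostly up to about 92 µM; nearly all actives have a fitted effect of over 25% in size.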 The gist of the method: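 Nilutamide-containing (3.0uM final) MDA-kb2 cultures, 3,000 cells/well, were treated with compounds across 15 concentrations. After 16 hr at 37C with no CO2, cell viability was determined by CellTiter-Fluor fluorescence in the luciferase assay wells.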

Assay [11] is described as follows: qHTS assay to identify small molecule agonists of the estrogen receptor beta (ER-beta) signaling pathway - cell viability counter screen (AID 1259380). Note: nearly all actives have a fitted effect of over 30% in size. The gist of the method: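 Steps: plate ER-beta-UAS-bla HEK293T cells, rest 6 hr; add compounds in DMSO; incubate 16 hr at 37C, 5% CO2; add FRET substrate 2 hr; add CellTiter-Glo, wait 30 min at room temperature; read luminescence.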

The nature of assay [12]: qHTS assay to identify small molecule antagonists of the estrogen receptor beta (ER-beta) signaling pathway - cell viability counter screen (AID 1259382). Note: series mostly up to about 92 µM; nearly all actives have a fitted effect of over 55% in size. The gist of the method: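 Viability is scored by CellTiter-Glo luminescence (30 min, room temperature) in ER-beta-UAS-bla HEK293T wells already read for reporter fluorescence. Compound exposure lasts 16 hr at 37C alongside 1nM 17-beta-estradiol in charcoal-stripped serum medium.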

Assay [13] is described as follows: qHTS assay to identify small molecule agonists of the estrogen receptor alpha (ER-alpha) signaling pathway in the presence of an antagonist - cell viability counter screen (AID 1259386).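 Note: series mostly up to about 92 µM; cells exposed to compounds for 22 h at 37 °C before the viability read; nearly all actives have a fitted effect of over 30% in size.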 Summed up:
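In this counter screen, compound effects on VM7Luc4E2 viability were tested in the presence of the antagonist ICI-182,780 at 10.0nM final. Compounds were dosed at 15 concentrations, exposure lasted 22hr, and the CellTiter-Fluor signal was read.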

Assay [14] deals with Estrogen receptor beta (Homo sapiens) (UniProt Q92731). The experiment in a line: qHTS assay to identify small molecule agonists of the estrogen receptor beta (ER-beta) signaling pathway (AID 1259377; active = well fitted activation curve with a large enough effect in the signal ratio in the repeat runs, not every such curve was filed as active; the % refers to the signal ratio). The gist of the method:
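Measured by fluorescence intensity from a B/G FRET beta-lactamase substrate (2 h, room temperature) in ER-beta-UAS-bla HEK293T cells treated with DMSO-dissolved compounds for 16 hr at 37C and 5% CO2.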

Assay [15] shares this target. In words: qHTS assay to identify small molecule antagonists of the estrogen receptor beta (ER-beta) signaling pathway (AID 1259378; active = well fitted inhibition curve with a large enough effect in the signal ratio in the repeat runs, not every such curve was filed as active; the % refers to the signal ratio). Summed up: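 Antagonist mode: compounds added to beta-lactamase reporter HEK293T ER-beta-UAS cells stimulated with E2 (1nM final), 16 hr at 37C. LiveBLAzer B/G FRET substrate, 2 hours room temperature, fluorescence read-out.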
Assay [16] can be described thus: qHTS assay to identify small molecule agonists or antagonists of the thyroid stimulating hormone receptor (TSHR) signaling pathway - wild type cell line counter screen (AID 1259384; calls by dose curve). Summed up: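 Counter screen in untransfected Hek293: compounds (15-point titration, triplicate) plus phosphodiesterase inhibitor Ro20-1724 added after 18 h plating; 30 min RT. Intracellular cAMP via competitive d2/cryptate immunoassay, 1 h incubation.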

Assay [17] addresses Thyrotropin receptor (Homo sapiens) (UniProt P16473). The experiment in a line: qHTS assay to identify small molecule antagonists of the thyroid stimulating hormone receptor (TSHR) signaling pathway (AID 1259385; calls by dose curve; note: nearly all actives have a fitted effect of over 20% in size). Summed up: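 Antagonist mode: compound-treated TSHR-expressing HEK293 cells were stimulated with 1.5 ng/mL TSH (final) in presence of Ro20-1724 for 30 min at RT. HTRF cAMP detection after 1 h; each compound tested at 15 concentrations, triplicate.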

Assay [18] addresses Estrogen receptor (Homo sapiens) (UniProt P03372). In words: qHTS assay to identify small molecule antagonists of the estrogen receptor alpha (ER-alpha) signaling pathway using the BG1 cell line in the presence of 0.1 nM 17-beta-estradiol (AID 1259244). Note: nearly all actives have a fitted effect of over 50% in size. Summed up:
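Reporter is a stably transfected luciferase under four estrogen responsive elements in VM7Luc4E2 cells expressing native full-length ER-alpha; inhibition of 0.1 nM (final) 17beta-estradiol-driven signal over 22 h is read by luminescence.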

Assay [19] has the same target. In words: qHTS assay to identify small molecule agonists of the estrogen receptor alpha (ER-alpha) signaling pathway in the presence of an antagonist (AID 1259383; calls by dose curve; note: top concentration of the series differs between compounds; nearly all actives have a fitted effect of over 15% in size). The gist of the method:
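Readout was ERE-driven luciferase luminescence in VM7Luc4E2 cells, which express full-length ER-alpha endogenously. Compounds were tested at 15 concentrations for 22hr alongside 10.0nM ICI-182,780 (final concentration).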
% is set by controls: 0 for no effect and ±100 for the full control effect.

Thyrotropin receptor (Homo sapiens), sequence (P16473 whole entry, looked up): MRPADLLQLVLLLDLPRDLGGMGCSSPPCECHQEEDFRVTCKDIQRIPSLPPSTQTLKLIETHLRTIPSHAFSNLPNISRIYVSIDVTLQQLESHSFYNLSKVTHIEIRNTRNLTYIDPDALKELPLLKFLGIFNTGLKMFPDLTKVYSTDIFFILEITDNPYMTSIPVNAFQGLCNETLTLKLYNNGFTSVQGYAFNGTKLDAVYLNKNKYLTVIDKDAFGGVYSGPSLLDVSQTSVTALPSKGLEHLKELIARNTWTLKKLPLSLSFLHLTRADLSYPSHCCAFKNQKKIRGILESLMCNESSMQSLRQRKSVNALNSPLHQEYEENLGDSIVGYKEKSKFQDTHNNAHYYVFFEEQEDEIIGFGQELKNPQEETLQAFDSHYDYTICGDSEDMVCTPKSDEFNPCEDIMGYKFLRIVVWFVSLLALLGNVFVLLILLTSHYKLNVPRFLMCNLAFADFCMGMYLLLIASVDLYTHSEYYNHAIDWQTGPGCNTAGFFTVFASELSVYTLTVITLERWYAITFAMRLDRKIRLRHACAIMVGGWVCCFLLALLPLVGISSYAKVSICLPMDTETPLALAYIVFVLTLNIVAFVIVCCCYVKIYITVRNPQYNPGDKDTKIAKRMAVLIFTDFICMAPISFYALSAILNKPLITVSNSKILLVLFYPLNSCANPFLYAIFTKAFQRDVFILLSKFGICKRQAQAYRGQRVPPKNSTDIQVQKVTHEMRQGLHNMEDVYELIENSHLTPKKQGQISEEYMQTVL
Estrogen receptor (Homo sapiens), sequence (P03372 whole entry, looked up): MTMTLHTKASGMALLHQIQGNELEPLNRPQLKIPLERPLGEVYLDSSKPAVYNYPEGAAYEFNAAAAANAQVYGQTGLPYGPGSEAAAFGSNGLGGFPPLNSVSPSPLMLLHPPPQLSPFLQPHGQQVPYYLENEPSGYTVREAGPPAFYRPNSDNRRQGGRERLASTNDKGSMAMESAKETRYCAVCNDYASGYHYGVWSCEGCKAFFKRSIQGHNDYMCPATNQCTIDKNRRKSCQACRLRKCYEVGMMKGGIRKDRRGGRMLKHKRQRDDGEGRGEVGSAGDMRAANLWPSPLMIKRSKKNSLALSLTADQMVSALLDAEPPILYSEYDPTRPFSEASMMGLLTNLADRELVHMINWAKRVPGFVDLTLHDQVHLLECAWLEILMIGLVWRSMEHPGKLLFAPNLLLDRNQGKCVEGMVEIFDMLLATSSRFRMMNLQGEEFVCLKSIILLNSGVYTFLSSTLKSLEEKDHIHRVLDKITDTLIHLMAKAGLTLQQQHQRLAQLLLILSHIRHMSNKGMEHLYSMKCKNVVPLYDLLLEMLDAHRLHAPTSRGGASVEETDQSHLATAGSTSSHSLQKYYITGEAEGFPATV
Estrogen receptor beta (Homo sapiens), sequence (Q92731 whole entry, looked up): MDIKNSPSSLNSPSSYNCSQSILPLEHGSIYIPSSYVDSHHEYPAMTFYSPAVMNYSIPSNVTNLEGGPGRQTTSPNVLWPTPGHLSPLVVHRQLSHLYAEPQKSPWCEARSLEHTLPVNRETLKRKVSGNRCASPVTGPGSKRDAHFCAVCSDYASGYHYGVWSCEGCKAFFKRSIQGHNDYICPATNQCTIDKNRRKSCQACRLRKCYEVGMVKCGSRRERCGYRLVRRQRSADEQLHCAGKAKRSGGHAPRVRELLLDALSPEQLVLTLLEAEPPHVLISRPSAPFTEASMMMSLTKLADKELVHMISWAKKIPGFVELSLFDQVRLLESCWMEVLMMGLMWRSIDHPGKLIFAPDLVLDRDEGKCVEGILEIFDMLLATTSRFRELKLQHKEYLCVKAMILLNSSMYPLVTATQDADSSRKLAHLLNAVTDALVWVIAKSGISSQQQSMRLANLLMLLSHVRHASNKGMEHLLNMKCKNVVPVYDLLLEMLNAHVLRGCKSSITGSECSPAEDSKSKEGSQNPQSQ

With `CN(C(=O)c1c(O)c2ccccc2n(C)c1=O)c1ccccc1`, the result in assay [1], in [5] and in assay [8] was inactive. Besides, the Potency entry in [2], in assay [3], in assay [4], in assay [6], in assay [7] and in [9] was “inactive” throughout. Besides, the Potency entry in [10], in assay [11], in assay [12] and in [13] was “inactive” in each case.

For the molecule `O=C(O)CN(CCOCCOCCN(CC(=O)O)CC(=O)O)CC(=O)O`, the activity change, negative = cytotoxicity in assay [1] is -0.0206% [at 0.349 µM]; in assay [5], 5.24% [at 0.349 µM]; in assay [10], 4.76% [at 0.35 µM]; in [11], 9.83% [at 0.349 µM]; in [12], 2.26% [at 0.349 µM]; in assay [13] it was 2.94% [at 0.349 µM]. Further, the figures for the viability change, negative = cytotoxic in assay [2], in [6] and in assay [7] were 4.56% [at 0.349 µM], -0.116% [at 0.349 µM] and 0.536% [at 0.349 µM], respectively. Moreover, the Potency entry in assay [3] is “inactive”. Further, the activity change in [8] was -0.0947% [at 0.349 µM]. Also, the activity change, negative = inhibition in assay [9] was 23.6% [at 0.349 µM]; in assay [17] it was 0.526% [at 0.349 µM]. The activation in assay [14] is -3.04% [at 0.348 µM]. Also, the activity, negative = inhibition in [15] was -7.82% [at 0.349 µM]. Moreover, the cAMP activity change in assay [16] was 3.85% [at 0.349 µM].

Regarding `CCc1nccnc1CC`, the activity change, negative = cytotoxicity in assay [1] is -0.0848% [at 19 µM]; in assay [5] it was 0.191% [at 19 µM]; in assay [10] it was 1.15% [at 19 µM]; in assay [11], 3.58% [at 19 µM]; in assay [12] it was 15.2% [at 19 µM]; in assay [13], 1.02% [at 19 µM]. Also, the viability change, negative = cytotoxic was 6.4% [at 19 µM] in assay [2] and 3.6% [at 19 µM] in assay [6]. The activity change, negative = inhibition in [18] was 2.66% [at 19 µM]; in [17], 0.0688% [at 19 µM]. In assay [7], the Potency entry was “inactive”. In addition, the activity change in assay [8] was 0.457% [at 18.9 µM]. Besides, in assay [19], the activation was -0.0927% [at 19 µM]. The cAMP activity change in assay [16] is -3.22% [at 18.9 µM].

For `O=Cc1cccc([N+](=O)[O-])c1`, the outcome in assay [1], in assay [18], in [5], in [8] and in assay [16] was inactive. Moreover, the Potency entry in assay [2], in assay [4], in assay [6], in assay [7], in [10] and in assay [11] was “inactive” in each case. Further, the Potency entry in [12], in assay [19], in [17] and in assay [13] was “inactive” each time.

`NS(=O)(=O)c1cc(C(=O)O)cc(N2CCCC2)c1Oc1ccccc1`: the outcome in assay [1], in assay [18], in assay [5] and in assay [16] was inactive. Besides, the Potency entry in assay [2], in [4], in [6], in [7], in assay [9] and in [10] was “inactive” each time. In addition, the Potency result in [11], in assay [12], in [19], in [17] and in [13] was “inactive” each time.

For the molecule `OC(CCN1CCCCC1)(c1ccccc1)C1CC2C=CC1C2` (stereo not drawn), the outcome in assay [1], in [18], in assay [5] and in assay [8] was inactive. Further, the Potency result in assay [2], in assay [4], in assay [7], in assay [12], in assay [19] and in [13] was “inactive” throughout. In addition, in assay [9], the Potency is 16.8 µM (active).

Consider `Cc1[nH]c(=O)c(C#N)cc1-c1ccc2nccn2c1`, for which the outcome in assay [1], in assay [5], in [8] and in assay [16] was inactive. Further, the Potency result in assay [2], in assay [3], in assay [4], in [6], in [7] and in assay [10] was “inactive” each time. In addition, the Potency result in [11], in [12], in assay [17] and in assay [13] was “inactive” in each case.
